We go through 26 compounds from PubChem BioAssay (NCATS).

Values joined by “and” are separate entries in the source; they are usually repeats but may differ in a detail not shown here. Identical values can stand only once. Records with an inconclusive call do not appear. Active and inactive are the calls of the source. Unless noted, the call rests on the fitted dose curve.

For assay [1], the target named is Bile acid receptor (Homo sapiens) (UniProt Q96RI1). As to the kind of experiment: qHTS assay for small molecule antagonists of farnesoid X receptor signaling (AID 588526). Further: on the % scale 0 is the no-effect control and ±100 the full control effect. The procedure, abridged: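 Concentration-response titrations were fitted to the Hill equation for half-maximal inhibition and maximal response, with data normalised to 50 uM chenodeoxycholic acid and DMSO control wells. Cells: FXR-UAS-bla HEK293T, dialyzed FBS.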
Bile acid receptor (Homo sapiens), sequence (Q96RI1 whole entry, looked up): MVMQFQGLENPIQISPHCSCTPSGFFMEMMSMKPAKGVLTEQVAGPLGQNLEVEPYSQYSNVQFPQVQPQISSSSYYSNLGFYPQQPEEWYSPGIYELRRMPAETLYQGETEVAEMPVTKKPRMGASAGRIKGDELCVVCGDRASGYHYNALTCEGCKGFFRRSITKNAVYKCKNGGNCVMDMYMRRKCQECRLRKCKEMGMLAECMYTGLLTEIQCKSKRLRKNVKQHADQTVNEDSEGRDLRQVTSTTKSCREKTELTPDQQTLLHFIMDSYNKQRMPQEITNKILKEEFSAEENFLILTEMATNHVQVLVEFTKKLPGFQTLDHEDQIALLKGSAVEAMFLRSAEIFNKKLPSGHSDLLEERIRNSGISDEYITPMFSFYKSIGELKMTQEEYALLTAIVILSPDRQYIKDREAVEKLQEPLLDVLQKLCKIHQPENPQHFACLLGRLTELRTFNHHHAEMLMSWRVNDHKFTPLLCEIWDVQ

Assay [2] shares this target. As to the kind of experiment: qHTS assay for small molecule agonists of farnesoid X receptor signaling (AID 588527).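 Further: series mostly up to about 77 µM; 0% = vehicle basal and 100% = reference agonist.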 Particulars: HEK293T FXR-UAS-bla, beta-lactamase ratio, 16 h; activation: stronger effect = higher value. The method in brief:
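Quantitative HTS used FXR-UAS-bla HEK293T cells with 16 h compound incubation at 37 C. EC50 values came from concentration-response curves normalized to chenodeoxycholic acid.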

For assay [3], the target named is Glucocorticoid receptor (Homo sapiens) (UniProt P04150). Put plainly: qHTS assay for small molecule agonists of glucocorticoid receptor signaling (AID 588532; active means well fitted curve in the direction sought with a large enough effect in the signal ratio, with a control signal flat; the % refers to the signal ratio;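 further: 100% = dexamethasone at 0.1 µM and 0% = DMSO only wells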). The conditions noted are these: HeLa MMTV-bla, beta-lactamase ratio, agonist, 18 h; activation: stronger effect = higher value, percent of dexamethasone control, DMSO zero. The method in brief: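 Titration series, up to 92 uM, applied to GRE-bla HeLa cells for 18 h at 37 C. Detection by CCF4 FRET substrate after 2 h at RT.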
Glucocorticoid receptor (Homo sapiens), sequence (P04150 whole entry, looked up): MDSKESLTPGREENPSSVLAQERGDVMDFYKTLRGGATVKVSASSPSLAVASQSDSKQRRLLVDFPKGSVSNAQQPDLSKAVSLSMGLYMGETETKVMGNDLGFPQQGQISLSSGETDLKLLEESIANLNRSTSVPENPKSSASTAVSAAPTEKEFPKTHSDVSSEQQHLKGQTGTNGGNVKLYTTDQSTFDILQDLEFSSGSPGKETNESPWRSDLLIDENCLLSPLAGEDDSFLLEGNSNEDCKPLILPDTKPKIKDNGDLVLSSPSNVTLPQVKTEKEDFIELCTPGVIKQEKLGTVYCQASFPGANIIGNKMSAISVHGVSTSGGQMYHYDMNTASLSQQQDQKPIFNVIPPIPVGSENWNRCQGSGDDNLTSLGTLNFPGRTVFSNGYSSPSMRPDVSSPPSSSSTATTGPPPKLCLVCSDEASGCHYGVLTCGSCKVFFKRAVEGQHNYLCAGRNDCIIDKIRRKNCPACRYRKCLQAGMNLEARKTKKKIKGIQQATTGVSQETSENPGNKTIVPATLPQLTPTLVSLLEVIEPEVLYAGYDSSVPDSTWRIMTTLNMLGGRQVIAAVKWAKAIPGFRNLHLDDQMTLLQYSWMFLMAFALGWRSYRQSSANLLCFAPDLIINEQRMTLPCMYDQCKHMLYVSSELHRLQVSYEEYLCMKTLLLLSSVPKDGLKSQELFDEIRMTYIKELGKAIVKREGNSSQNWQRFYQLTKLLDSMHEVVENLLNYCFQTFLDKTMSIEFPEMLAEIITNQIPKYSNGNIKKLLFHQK

Assay [4] has the same target. As to the kind of experiment: qHTS assay for small molecule antagonists of glucocorticoid receptor signaling (AID 588533; active means well fitted inhibition curve with a large enough effect in the signal ratio, with a control signal flat, not every such curve was filed as active; the % refers to the signal ratio;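 further: cells stimulated with 2 nM dexamethasone as agonist; on the % scale 0 is the no-effect control and ±100 the full control effect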). The procedure, abridged:
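Antagonist-mode qHTS: compound titrations added to GRE-bla HeLa cells, then dexamethasone 2 nM final; 18 h, 37 C. CCF4 FRET fluorescence normalized to dexamethasone and DMSO; IC50 from Hill fit.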

Assay [5] can be described thus: qHTS assay for small molecule agonists of retinoid X receptor alpha signaling (AID 588544). Particulars: HEK293T RXRa-UAS-bla, beta-lactamase reporter, 18 h; 530 nm emission.
Assay [6] can be described thus: qHTS assay for small molecule activators of the human pregnane X receptor (PXR) signaling pathway (AID 720659; call rule not given here; further: 0% is about no effect).
Assay [7] in a line: qHTS assay for small molecule antagonists of peroxisome proliferator-activated receptor delta signaling (AID 588535; active means well fitted inhibition curve with a large enough effect in the signal ratio, with a control signal flat, not every such curve was filed as active; the % refers to the signal ratio;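 on max response: cells co-treated with a PPAR-delta agonist as stimulator during compound exposure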). Particulars: HEK293T PPARd-UAS-bla, beta-lactamase FRET ratio, 18 h; 460 nm channel. The procedure, abridged:
(§1)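 Reporter: UAS-bla under PPAR-delta response element, HEK293T host. Medium: 2% charcoal/dextran FBS. Dosing: titration, 18 hrs, 37 C. Detection: CCF4, 2 hrs RT, 405 ex/460 and 530 em.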

Assay [8] addresses Peroxisome proliferator-activated receptor delta (Homo sapiens) (UniProt Q03181). Described as above. The method in brief:
as §1

Assay [9] is described as follows: qHTS assay for small molecule activators of the nuclear factor-kappa B (NF-kB) signaling pathway (AID 651749; active means well fitted activation curve with a large enough effect in the signal ratio; the % refers to the signal ratio; further: series mostly up to about 77 µM; % of control where 0% means no effect). Particulars: NF-kB-bla ME-180 cells, beta-lactamase FRET ratio, 16 h; activation: stronger effect = higher value. The procedure, abridged: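 Screening used 2,000 ME-180 reporter cells per well exposed to pinned compound (23 nL) or DMSO; after 16 hr at 37C, beta-lactamase expression under NF-kB control was assessed through FRET.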

The nature of assay [10]: qHTS assay for small molecule agonists of the antioxidant response element (ARE) signaling pathway (AID 651741; active means well fitted activation curve with a large enough effect in the signal ratio; the % refers to the signal ratio; further: potency means the concentration at half of the fitted maximal effect; on activation: % of control where 0% means no effect). The method in brief: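 Compounds in DMSO are pinned onto HepG2 ARE-bla cells (2,000/well) that were preincubated 5 h; plates stay 16 h at 37 C, then beta-lactamase activity is detected with LiveBLAzer B/G substrate by fluorescence.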
The target in assay [11] is Cytochrome P450 3A4 (Homo sapiens) (UniProt P08684). As to the kind of experiment: qHTS Assay for Activators of Cytochrome P450 3A4 (AID 885; active means well fitted curve in the direction sought with a large enough effect; an effect the other way counts as inactive or inconclusive; further: nearly all actives have a fitted effect of over 65% in size). The method in brief: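 Quantitative HTS format: compounds preincubated with 20nM human CYP3A4 and Luciferin-PPXE substrate at KM, reaction started by NADPH regeneration, stopped after 60 min, luciferase luminescence read 20 min later.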
Cytochrome P450 3A4 (Homo sapiens), sequence (P08684 whole entry, looked up): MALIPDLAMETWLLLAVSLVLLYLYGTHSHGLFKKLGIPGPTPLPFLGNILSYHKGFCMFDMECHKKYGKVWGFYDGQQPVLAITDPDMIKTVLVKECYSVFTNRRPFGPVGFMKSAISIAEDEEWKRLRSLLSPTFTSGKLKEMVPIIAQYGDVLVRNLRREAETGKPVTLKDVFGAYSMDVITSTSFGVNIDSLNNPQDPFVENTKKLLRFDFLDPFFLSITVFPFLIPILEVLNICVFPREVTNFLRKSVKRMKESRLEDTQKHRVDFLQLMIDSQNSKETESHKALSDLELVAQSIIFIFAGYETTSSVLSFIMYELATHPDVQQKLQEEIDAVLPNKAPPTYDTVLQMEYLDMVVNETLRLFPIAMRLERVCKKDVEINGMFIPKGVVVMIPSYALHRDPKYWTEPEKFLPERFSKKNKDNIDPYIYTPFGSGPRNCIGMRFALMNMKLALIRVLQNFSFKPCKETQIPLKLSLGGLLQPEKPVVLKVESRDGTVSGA

Assay [12] in a line: Cell Viability - LYMP2-001 (AID 921; active means well fitted curve in the direction sought with a large enough effect; an effect the other way counts as inactive or inconclusive;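 further: potency means the concentration at half of the fitted maximal effect; cells exposed to compound for 24 h at 37 °C; nearly all actives have a fitted effect of over 70% in size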). The method in brief:
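qHTS, 1536-well; lymphoblastoid cells, 24 hr compound, 37 C; ATP by CellTiter-Glo, 30 min RT; luminescence; Hill-fit AC50.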

Assay [13] has as its target Androgen receptor (Homo sapiens) (UniProt P10275). Put plainly: qHTS assay for small molecule agonists of androgen receptor signaling (AID 588515; active means well fitted curve in the direction sought with a large enough effect in the signal ratio, with a control signal flat; the % refers to the signal ratio; further: on the % scale 0 is the no-effect control and ±100 the full control effect). The conditions noted are these: AR-UAS-bla HEK293, beta-lactamase ratio, agonist 16 h; stronger effect = higher value. The procedure, abridged:
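EC50 and efficacy came from Hill fits of titrations (up to 92 uM) normalized to 30 nM R1881 as 100% and DMSO as 0%. Compound exposure was 16 h at 37 C on AR-UAS-bla HEK293 cells, with a 405/460/530 nm CCF4 fluorescence read.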

For assay [14] the target is unchanged. Put plainly: qHTS assay for small molecule antagonists of androgen receptor signaling (AID 588516; active means well fitted curve in the direction sought with a large enough effect in the signal ratio, with a control signal flat, not every such curve was filed as active; the % refers to the signal ratio; further: on the % scale 0 is the no-effect control and ±100 the full control effect). The method in brief: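 Antagonist-mode qHTS: inhibition of R1881 (10 nM)-driven beta-lactamase expression in GripTite HEK 293 cells is measured after 16 h; values are Hill-derived IC50s normalized between R1881 and DMSO wells.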
The target in assay [15] is Cytochrome P450 3A4 (Homo sapiens) (UniProt P08684). As to the kind of experiment: qHTS Assay for Inhibitors and Substrates of Cytochrome P450 3A4 (AID 884; active means well fitted curve in the direction sought with a large enough effect; an effect the other way counts as inactive or inconclusive; further: potency means the concentration at half of the fitted maximal effect; nearly all actives have a fitted effect of over 50% in size). The procedure, abridged:
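20 nM human CYP3A4 with 25 uM Luciferin-PPXE (at KM) in 200 mM KPO4, preincubated 10 min with compound; NADPH regeneration started a 60 min RT reaction. Luciferin detected by luminescence, normalized to 57 uM ketoconazole as full inhibition.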

Androgen receptor (Homo sapiens), sequence (P10275 whole entry, looked up): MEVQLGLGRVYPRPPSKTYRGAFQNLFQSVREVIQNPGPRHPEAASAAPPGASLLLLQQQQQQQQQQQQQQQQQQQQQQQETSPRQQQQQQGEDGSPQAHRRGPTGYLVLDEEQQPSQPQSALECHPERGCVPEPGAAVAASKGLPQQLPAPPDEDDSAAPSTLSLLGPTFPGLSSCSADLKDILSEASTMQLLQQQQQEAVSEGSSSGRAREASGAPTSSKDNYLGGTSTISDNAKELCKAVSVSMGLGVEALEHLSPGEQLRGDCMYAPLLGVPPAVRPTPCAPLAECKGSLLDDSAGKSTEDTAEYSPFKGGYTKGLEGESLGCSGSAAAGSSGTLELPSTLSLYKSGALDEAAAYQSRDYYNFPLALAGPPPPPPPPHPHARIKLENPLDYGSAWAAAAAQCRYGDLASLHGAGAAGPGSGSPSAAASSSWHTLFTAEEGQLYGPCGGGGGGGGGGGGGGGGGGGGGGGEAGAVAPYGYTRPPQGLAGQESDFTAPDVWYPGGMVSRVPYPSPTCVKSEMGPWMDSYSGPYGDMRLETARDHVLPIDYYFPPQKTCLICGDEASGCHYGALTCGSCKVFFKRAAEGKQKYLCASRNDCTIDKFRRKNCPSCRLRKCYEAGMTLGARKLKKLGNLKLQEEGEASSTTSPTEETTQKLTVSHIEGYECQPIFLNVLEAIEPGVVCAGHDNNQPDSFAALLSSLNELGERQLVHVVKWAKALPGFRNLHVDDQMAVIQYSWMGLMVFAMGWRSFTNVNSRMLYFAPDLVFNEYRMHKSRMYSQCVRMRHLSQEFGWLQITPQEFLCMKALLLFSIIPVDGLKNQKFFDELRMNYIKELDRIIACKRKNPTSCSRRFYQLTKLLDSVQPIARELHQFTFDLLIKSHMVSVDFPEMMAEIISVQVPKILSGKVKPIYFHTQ
Peroxisome proliferator-activated receptor delta (Homo sapiens), sequence (Q03181 whole entry, looked up): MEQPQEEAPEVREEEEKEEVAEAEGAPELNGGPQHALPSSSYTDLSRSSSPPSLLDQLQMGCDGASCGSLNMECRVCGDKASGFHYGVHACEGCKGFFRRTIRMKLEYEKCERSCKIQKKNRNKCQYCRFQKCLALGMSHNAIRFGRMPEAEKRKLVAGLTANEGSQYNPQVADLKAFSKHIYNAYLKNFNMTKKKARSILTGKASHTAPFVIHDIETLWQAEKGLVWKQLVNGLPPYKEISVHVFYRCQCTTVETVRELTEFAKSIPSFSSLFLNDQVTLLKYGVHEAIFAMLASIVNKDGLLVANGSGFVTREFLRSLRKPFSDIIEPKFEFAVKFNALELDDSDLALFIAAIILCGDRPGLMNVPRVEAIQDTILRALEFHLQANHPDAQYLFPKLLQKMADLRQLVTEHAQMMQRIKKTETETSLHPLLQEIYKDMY

With `Clc1ccc(C(Cl)(Cl)Cl)cc1`, the Potency entry in assay [1] and in [4] was “inactive” throughout. The activation in [2] is -1.93% (inactive); in [3], 0.824% (inactive). The max response in [5] was -6.16%. For the same compound, the result in assay [6] was inactive.

Consider `CCOc1ccc(C(C)(C)COCc2cccc(Oc3ccccc3)c2)cc1`, for which the Potency result in assay [1], in assay [4] and in assay [8] was “inactive” in each case. The activation in [2] is 4.53% (inactive); in [3], -0.996% (inactive); in assay [9], 2.46% (inactive). Also, the max response in assay [7] is -0.606%.

Regarding `CC1CCCCC1NC(=O)Nc1ccccc1` (stereo unspecified), the Potency entry in [1], in assay [4] and in assay [8] was “inactive” throughout. For the same compound, the activation in assay [2] was 2% (inactive); in [3], -3.51% (inactive); in [9] it was -4.02% (inactive). The max response in [7] came to 3.43%. Moreover, in assay [10], the Potency was 34.4 µM (active).

Consider `CC(Oc1cc(Cl)c(Cl)cc1Cl)C(=O)O` (stereo unspecified), for which the Potency entry in assay [1], in [4] and in assay [8] was “inactive” in each case. The activation in assay [2] is -3.32% (inactive); in [3], -0.156% (inactive). Further, the max response in assay [7] is 52.3%; in assay [5], -8.77%. Besides, the compound was classed as inactive in assay [6].

On to `O=P(O)(O)CCCl`, for which the Potency entry in [1], in assay [8] and in assay [10] was “inactive” each time. In addition, the activation in [2] was 4.97% (inactive) and -5.97% (inactive); in assay [9], 1.25% (inactive) and -0.207% (inactive). For the same compound, in assay [7], the max response was -15.9%. Further, the outcome in assay [6] was inactive.

Regarding `COP(=S)(OC)Oc1nc(Cl)c(Cl)cc1Cl`, the Potency entry in assay [1] and in assay [4] was “inactive” throughout. In addition, the activation in assay [2] is 0.351% (inactive); in assay [3], 1.34% (inactive). Further, in assay [10], the Potency was 27.3 µM (active). Further, the call in assay [6] was inactive.

In the case of `Clc1ccc([C@]2(Cn3cncn3)C[C@@H](Br)CO2)c(Cl)c1`, the Potency entry in [1] and in assay [4] was “inactive” throughout. For the same compound, the activation is -2.66% (inactive) and -2.04% (inactive) in assay [2]; 7.46% (inactive) and -5.85% (inactive) in assay [3].

As to `O=Nc1ccc(Nc2ccccc2)cc1`, in [11], the Potency result is “inactive”. The Potency in [12] is 2.51 µM (active). The activation in assay [2] is 15.6% (inactive).

As for `CCOC(=O)Nc1cccc(OC(=O)Nc2ccccc2)c1`, the activation in assay [3] was -3.53% (inactive). For the same compound, the Potency result in assay [4] is “inactive”. Besides, the results for the max response in assay [7] and in [5] were 9.77% and 2.58%, respectively. The Potency in [10] was 24.3 µM (active).

As to `O=C(O)c1nc(Cl)ccc1Cl`, in [3], the activation was -4.22% (inactive) and 6.64% (inactive). In addition, in assay [4], the Potency result was “inactive”. Besides, in assay [6], the result was inactive.

As to `CCCN(CC)CC1COC2(CCC(C(C)(C)C)CC2)O1` (stereo unspecified), the values for the activation in assay [3] and in [9] were 11.4% (inactive) and -1.56% (inactive), respectively. In addition, the Potency entry in assay [4] and in [10] was “inactive” each time. Also, the max response in assay [7] is 36.1%. For the same compound, in assay [6], the compound was classed as inactive.

As to `CNC(=O)O/N=C(\SC)C(=O)N(C)C`, the activation in assay [13] was -0.759% (inactive); in assay [9] it was -1.34% (inactive). Moreover, the Potency entry in [14] and in assay [8] was “inactive” each time. Besides, the values for the max response in assay [7] and in [5] were 22.2% and -12.6%, respectively. In [6], the call was inactive.

`CSC(=O)c1c(C(F)F)nc(C(F)(F)F)c(C(=O)SC)c1CC(C)C`: in [3], the activation is -2.18% (inactive). Further, the max response in [7] amounted to 97.5%.

For the compound `CNC(=O)Oc1cc(C)cc(C(C)C)c1`, the max response was -13.9% in [7] and -15.4% in assay [5]. For the same compound, in [8], the Potency result was “inactive”. The outcome in assay [6] was inactive.

Consider `Clc1ccccc1-c1nnc(-c2ccccc2Cl)nn1`, for which the max response in assay [7] was -44.7%; in assay [5], -1.99%. Besides, the Potency result in assay [8] was “inactive”.

Regarding `Cc1cc(Cl)ccc1OC(C)C(=O)O` (stereo unspecified), in [7], the max response was 36.3%. In addition, in assay [8], the Potency result is “inactive”. Besides, the activation in assay [9] was -2.72% (inactive). Also, the result in [6] was inactive.

Take `c1cc2c3c(cccc3c1)CC2`: the activation in [13] is 5.35% (inactive). The Potency entry in [14] and in assay [10] was “inactive” each time. Also, the max response in assay [7] was -25.4%; in assay [5] it was -7.15%. Further, the call in assay [6] was inactive.

Regarding `O=C1NCCN1Cc1ccc(Cl)nc1`, the activation in assay [13] was 5.64% (inactive); in assay [9] it was -1.02% (inactive). Moreover, the Potency result in assay [14], in assay [1], in assay [4] and in [10] was “inactive” throughout. For the same compound, the values for the max response in assay [7] and in assay [5] were -14.3% and -6.75%, respectively. Besides, in assay [6], the outcome was inactive.

Turning to `CCNc1nc(NCC)nc(SC)n1`, the results for the activation in assay [3] and in assay [9] were -3.89% (inactive) and 0.586% (inactive), respectively. Besides, in [4], the Potency entry was “inactive”. The compound was called inactive in [6].

As to `O=C=Nc1ccc(Cl)cc1`, the figures for the max response in [7] and in [5] were -52.1% and -14.4%, respectively. In addition, the Potency result in assay [8] was “inactive”. Besides, in [9], the activation was -0.765% (inactive). Moreover, the compound was called inactive in assay [6].

Consider `Cn1cc(-c2ccccc2)c(=O)c(-c2cccc(C(F)(F)F)c2)c1`, for which the activation in assay [3] was -15.3% (inactive); in assay [9], -0.874% (inactive). Also, the max response in assay [7] amounted to 16.9%. The Potency result in assay [8] is “inactive”.

Take `CC(C)(C)C(=O)[C@H](Oc1ccc(Cl)cc1)n1cncn1`: the activation was -0.211% (inactive) in assay [3] and -5.68% (inactive) in [9]. Moreover, the max response in assay [5] came to 21.3%.

Regarding `FC(F)(F)c1ccc(OCCCOc2c(Cl)cc(OCC=C(Cl)Cl)cc2Cl)nc1`, the activation in assay [13] is -16.8% (inactive); in assay [2], -2.38% (inactive); in [3], 9.84% (inactive); in [9], 0.158% (inactive). The Potency result in assay [14], in [1] and in assay [8] was “inactive” in each case. The max response in [7] is -4.25%; in assay [5] it was 5.75%. Further, the Potency in assay [10] is 54.5 µM (active). In addition, the call in assay [6] was inactive.

As for `CCCCC(CC)CO[N+](=O)[O-]` (stereo unspecified), the activation in [3] is -6.71% (inactive). Moreover, the max response is -28% in [7] and -0.882% in [5]. Also, the Potency entry in assay [8] is “inactive”. Moreover, in assay [6], the compound was called inactive.

As for `CCc1ccc(C(=O)NN(C(=O)c2cc(C)cc(C)c2)C(C)(C)C)cc1`, in assay [15], the Potency was 3.98 µM (active). Further, the Potency entry in assay [11] and in [4] was “inactive” in each case. Further, the activation in assay [3] was -6.89% (inactive); in [9], -3.3% (inactive).

Regarding `COc1cnc(OC)n2nc(NS(=O)(=O)c3c(OCC(F)F)cccc3C(F)(F)F)nc12`, in [6], the result was inactive.
